According to PubChem BioAssay:
The source made the active and inactive calls.

Key:
[1] = tested on: Human papillomavirus type 1a protein E7 (residues 44-93); test: HPV1a E7 fragment binders on microarrays, primary screen, biochemical, small-molecule microarray, residues 44-93, 635 nm fluorescence (AID 1108); conditions: small-molecule microarray binding, fluorescence 635 nm; higher = more signal;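 also: E7 fragment applied at 1 µg/mL in TBST for 1 h at 4 C; score combines spot fluorescence with its signal to noise ratio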
[2] = modulators of HCV replicon luciferase signal, primary screen, HCV replication inhibitor project, Huh7 cells, luciferase reporter (AID 1109); conditions: 48 h, higher = more signal;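 also: huh7 hepatoma cells harbouring a luciferase neomycin HCV replicon reporter; luciferase luminescence as measure of HCV replicon replication; test concentration not given here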
[3] = target: Left-right determination factor 2 (Homo sapiens) (UniProt O00292); test: LEFTY2 binders on small-molecule microarrays, primary screen, biochemical, small-molecule microarray, 635 nm fluorescence scan (AID 1110); conditions: LEFTY2 binding, higher = more signal
[4] = target: Calmodulin-1 (Homo sapiens) (UniProt P0DP23); test: CALM1 binders on microarrays, EGTA buffer, profiling panel, biochemical, small-molecule microarray, Cy5-labelled CALM1 (AID 1111); conditions: Cy5-CALM1 binding fluorescence, higher = more signal;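 also: labelled calmodulin applied in Tris saline Tween buffer holding calcium plus EGTA and DTT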
[5] = target: Calmodulin-1 (Homo sapiens) (UniProt P0DP23); test: calcium-bound CALM1 binders on microarrays, profiling panel, artefact control for SMM control-protein annotation, biochemical, small-molecule microarray, Cy5-labelled CALM1, plus calcium (AID 1112); conditions: Cy5-CALM1 binding fluorescence, higher = more signal;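 also: score merges spot fluorescence with signal to noise from triplicate slides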
[6] = small-molecule microarray binders of probe aWnt5a, primary screen, biochemical, biotinylated probe, 635/667 nm fluorescence (AID 1113); conditions: higher = more signal;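 also: score merges 667 nm fluorescence intensity with signal-to-noise per printed feature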
[7] = small-molecule microarray binders of probe aShh, primary screen, biochemical, biotinylated probe, 635/667 nm fluorescence (AID 1114); conditions: higher = more signal;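 also: probe is biotin-labelled aShh protein from a stem cell growth factor screen; measures binding of labelled protein to compounds printed on the slide; score merges feature fluorescence at 667 nm with signal-to-noise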
[8] = small-molecule microarray binders of probe aNog, primary screen, biochemical, biotinylated probe, 635/667 nm fluorescence (AID 1115); conditions: higher = more signal;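 also: probe is biotinylated aNog protein used at 0.15 µg/mL for 1 h at 4 C; z-score combines 667 nm fluorescence of each spot with its signal to noise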
[9] = target: Torsin-1A-interacting protein 1 (Homo sapiens) (UniProt Q5JTV8); test: LAP1 binders from COS7 cell lysate, primary screen, small-molecule microarray, 635/667 nm fluorescence (AID 1116); conditions: COS7-hLAP1 lysate binding, 635 nm fluorescence, higher = more signal
[10] = target: Alpha-bungarotoxin (Bungarus multicinctus) (UniProt P60615); test: alpha-bungarotoxin binders on microarray, profiling panel, artefact control for SMM control protein annotation, biochemical, small-molecule microarray, Alexa647 label, 635/667 nm fluorescence (AID 1117); conditions: alpha-BTX-A647 binding fluorescence, higher = more signal
Albumin (Bos taurus) = Albumin (Bos taurus) (UniProt P02769); test: bovine serum albumin binders on microarray, profiling panel, artefact control for SMM control protein annotation, biochemical, small-molecule microarray, Alexa647 label, 635/667 nm fluorescence (AID 1118); conditions: BSA-A647 binding, fluorescence 635 nm, higher = more signal;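 also: score merges 667 nm emission intensity and signal-to-noise per printed compound spot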
[11] = small-molecule microarray binders of probe aXIP, primary screen, biochemical, NeuroSMM set, 635/667 nm fluorescence (AID 1119); conditions: higher = more signal, called active from +8 up or from −8 down;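 also: probe is the protein aXip251-270 applied at 1 µg/mL to compound-printed slides; binding of probe to printed compounds measured as 667 nm fluorescence plus signal to noise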
[12] = small-molecule binders of probe aNOTCH3, primary screen, biochemical, small-molecule microarray, 635/667 nm fluorescence (AID 1120); conditions: higher = more signal;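 also: probe is a biotin-tagged antibody raised against NOTCH3 rather than NOTCH3 protein; score merges spot fluorescence near 667 nm with spot signal to noise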
[13] = small-molecule binders of probe aNOTCH2, primary screen, biochemical, small-molecule microarray, 635/667 nm fluorescence (AID 1121); conditions: higher = more signal;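 also: score merges feature fluorescence read at 667 nm with its signal to noise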
[14] = target: Carbonic anhydrase 2 (Homo sapiens) (UniProt P00918); test: CAII small-molecule binders, profiling panel, biochemical, small-molecule microarray, Alexa647-labelled CAII (AID 1122); conditions: CAII-A647 binding fluorescence, higher = more signal
[15] = COS7 lysate on small-molecule microarray, probe aHis, 635 nm (AID 1123); conditions: COS7 cell lysate, fluorescence, higher = more signal;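 also: z-score combines 667nm fluorescence intensity with signal-to-noise per printed compound spot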
[16] = compound binding in COS7 lysate, probe aLAP1, primary screen, cell lysate, small-molecule microarray (AID 1124); conditions: probe aLAP1, fluorescence, higher = more signal;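 also: lysate comes from COS7 cells expressing LAP1 and is applied at 0.3 µg/mL; score merges spot fluorescence near 667 nm with signal-to-noise over triplicate slides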
Sam68 (KHDRBS1) = test: Sam68 small-molecule binders, primary screen, biochemical, small-molecule microarray, 635 nm fluorescence (AID 1125); conditions: small-molecule microarray binding, higher = more signal;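 also: score merges 667 nm channel intensity with signal to noise over triplicate slides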
[17] = tested on: Chordin-like protein 2 (CHRDL2); test: CHRDL2 small-molecule binders, primary screen, biochemical, small-molecule microarray, 635 nm fluorescence (AID 1126); conditions: small-molecule microarray binding, fluorescence 635 nm; higher = more signal;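 also: printed compound slides probed with Chrdl2 protein at 4 µg/mL for 1 h at 4 C; score merges 667 nm emission intensity with signal to noise over three replicate slides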
[18] = target: Concanavalin-A (Canavalia ensiformis) (UniProt P02866); test: ConA small-molecule binders, primary screen, artefact control for SMM control protein annotation, biochemical, small-molecule microarray, Alexa647 label, 635 nm (AID 1127); conditions: ConA-A647 binding fluorescence, higher = more signal;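 also: z combines 667 nm emission intensity with signal-to-noise across three replicate slides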
Concanavalin-A (Canavalia ensiformis), sequence (P02866 whole entry, looked up): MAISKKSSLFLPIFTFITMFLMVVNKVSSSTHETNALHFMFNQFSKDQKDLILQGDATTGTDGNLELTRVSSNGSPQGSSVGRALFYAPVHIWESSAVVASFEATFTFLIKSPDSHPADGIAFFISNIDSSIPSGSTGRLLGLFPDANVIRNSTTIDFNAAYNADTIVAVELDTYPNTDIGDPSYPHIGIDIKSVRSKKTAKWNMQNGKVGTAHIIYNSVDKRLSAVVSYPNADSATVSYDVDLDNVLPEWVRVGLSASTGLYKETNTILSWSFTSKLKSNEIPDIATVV

Alpha-bungarotoxin (Bungarus multicinctus), sequence (P60615 whole entry, looked up): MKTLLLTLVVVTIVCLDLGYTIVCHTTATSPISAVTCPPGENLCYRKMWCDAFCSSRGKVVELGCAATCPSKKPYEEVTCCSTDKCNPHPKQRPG
Left-right determination factor 2 (Homo sapiens), sequence (O00292 whole entry, looked up): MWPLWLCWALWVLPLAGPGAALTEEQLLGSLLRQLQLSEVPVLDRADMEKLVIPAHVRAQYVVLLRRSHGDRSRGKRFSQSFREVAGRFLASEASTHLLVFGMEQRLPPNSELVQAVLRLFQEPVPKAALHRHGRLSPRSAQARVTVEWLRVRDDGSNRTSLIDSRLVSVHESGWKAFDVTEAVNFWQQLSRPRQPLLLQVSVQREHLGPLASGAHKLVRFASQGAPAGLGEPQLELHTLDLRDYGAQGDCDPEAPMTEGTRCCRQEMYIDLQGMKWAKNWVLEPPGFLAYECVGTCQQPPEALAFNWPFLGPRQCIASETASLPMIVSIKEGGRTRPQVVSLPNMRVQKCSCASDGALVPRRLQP
Albumin (Bos taurus), sequence (P02769 whole entry, looked up): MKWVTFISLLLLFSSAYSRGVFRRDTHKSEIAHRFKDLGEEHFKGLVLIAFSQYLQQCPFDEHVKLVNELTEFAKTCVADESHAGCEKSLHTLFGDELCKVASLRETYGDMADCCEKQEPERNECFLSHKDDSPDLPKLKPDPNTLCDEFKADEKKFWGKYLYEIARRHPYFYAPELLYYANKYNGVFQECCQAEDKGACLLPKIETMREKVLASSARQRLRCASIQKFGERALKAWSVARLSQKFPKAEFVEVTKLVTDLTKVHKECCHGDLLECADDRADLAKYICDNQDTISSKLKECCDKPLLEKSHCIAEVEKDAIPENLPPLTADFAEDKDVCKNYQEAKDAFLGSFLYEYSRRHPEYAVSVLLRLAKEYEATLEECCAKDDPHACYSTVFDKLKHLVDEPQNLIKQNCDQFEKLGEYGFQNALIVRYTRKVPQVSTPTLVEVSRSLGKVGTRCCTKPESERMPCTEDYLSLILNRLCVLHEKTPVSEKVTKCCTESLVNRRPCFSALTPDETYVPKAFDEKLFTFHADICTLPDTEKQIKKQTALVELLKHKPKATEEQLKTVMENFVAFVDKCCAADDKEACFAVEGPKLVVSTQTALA
Torsin-1A-interacting protein 1 (Homo sapiens), sequence (Q5JTV8 whole entry, looked up): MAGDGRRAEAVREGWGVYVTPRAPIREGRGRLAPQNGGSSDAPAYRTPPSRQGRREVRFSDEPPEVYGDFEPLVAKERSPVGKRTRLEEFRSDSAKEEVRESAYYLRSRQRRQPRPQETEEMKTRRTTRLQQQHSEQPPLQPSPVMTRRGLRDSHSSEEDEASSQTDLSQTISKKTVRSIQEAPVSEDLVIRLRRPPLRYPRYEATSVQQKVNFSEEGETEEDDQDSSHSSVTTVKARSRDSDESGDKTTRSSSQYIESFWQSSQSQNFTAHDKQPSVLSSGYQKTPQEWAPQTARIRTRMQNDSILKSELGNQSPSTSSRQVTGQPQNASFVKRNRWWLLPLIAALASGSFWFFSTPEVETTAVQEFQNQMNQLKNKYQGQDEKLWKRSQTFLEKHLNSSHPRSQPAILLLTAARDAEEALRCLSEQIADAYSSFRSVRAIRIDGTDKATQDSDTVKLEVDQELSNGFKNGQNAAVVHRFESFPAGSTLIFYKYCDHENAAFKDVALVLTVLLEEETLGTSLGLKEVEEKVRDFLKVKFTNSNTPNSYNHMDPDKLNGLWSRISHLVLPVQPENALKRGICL

SMILES	composite z-score [1]	z-score [2]	composite z-score [3]	composite z-score [4]	composite z-score [5]	composite z-score [6]	composite z-score [7]	composite z-score [8]	composite z-score [9]	composite z-score [10]	composite z-score (Albumin (Bos taurus))	composite Z-score [11]	composite z-score [12]	composite z-score [13]	composite z-score [14]	composite z-score [15]	composite z-score [16]	composite z-score (Sam68 (KHDRBS1))	composite z-score [17]	composite z-score [18]
Cc1ccc(N2C(=O)c3ccccc3[C@@H](C(=O)NC(C)C)[C@@H]2c2ccc(CO)cc2)nc1	-0.191	-0.301	0.0413	-0.973	-0.754	0.0101	-0.291	-0.493	2.09	-0.719	-0.106	-0.0969 (inactive)	-0.272	-0.152	0.743	0.971	0.618	-0.721	-0.0432	-0.0441
CCOC(=O)C[C@H]1[C@H](OC(=O)c2cc3ccccc3oc2=O)[C@@H](NC(=O)c2ccc3ccccc3c2)c2cc(OCCCO)ccc2N1C(=O)c1ccccc1	1.39	-0.593	0.129	-0.0786	-0.337	-0.12	0.214	-0.0863	0.739	0.43	0.342	0.465 (inactive)	0.0745	-0.123	0.571	0.224	0.334	1.29	0.234	0.275
[N-]=[N+]=Nc1ccccc1[C@H]1OC(c2ccc(OCCCO)cc2)=N[C@@]1(CCS(=O)(=O)c1ccccc1)C(=O)N1CCOCC1	0.946	0.384	0.52	2.15	1.24	0.318	1.39	1.28	2.1	3.35	1.08	1.23 (inactive)	0.586	0.358	0.522	2.65	0.603	1.3	-0.409	1.22
Cc1ccc(C(C)CC(O)C2C=CC3C(=O)NC(=O)C3N2Nc2ccccn2)o1 (stereo not given)	0.0598	-0.146	0.479	-0.409	-0.743	-0.1	-0.0626	-0.0863	0.773	-0.0054	-0.5	0.598 (inactive)	0.237	-0.106	0.887	0.305	0.149	0.259	0.676	-0.336
O=C(NCC(F)(F)F)[C@@H]1c2ccccc2C(=O)N(Cc2ccccc2)[C@H]1c1ccc(CO)cc1	0.337	-0.32	-1.78	-0.189	0.621	-0.158	-0.0849	0.0056	-0.236	-0.846	-1.27	0.111 (inactive)	-0.354	-0.0586	0.723	1.08	0.345	-0.141	-1.57	-0.331
Cc1ccc(S[C@]2(C(=O)NCCCN(C)C)CC(=O)N(C(C)C)[C@@H]2c2ccc(CO)cc2I)cc1	-0.257	-2.53	-0.829	0.314	0.344	-0.0748	-0.0035	-0.487	0.309	0.397	0.746	-0.181 (inactive)	-0.004	-0.127	0.721	1.23	0.693	0.271	-0.0376	0.257
